Assay [1] deals with XIP peptide (Xip251-270) binding. The assay can be described thus: small-molecule binders of XIP peptide, primary screen, biochemical, small-molecule microarray, fluorescence 635/667 nm, 0.1 µg/mL protein (AID 1182). To be noted: fluorescent protein binding, 635 nm, higher = more signal, called active from +8 up or from −8 down.
In the next assay the test system is XIP peptide (Xip251-270). The assay can be described thus: small-molecule binders of XIP peptide, primary screen, biochemical, small-molecule microarray, fluorescence 635/667 nm, 0.5 µg/mL protein (AID 1183). As to conditions: small-molecule microarray binding, fluorescence 635 nm; higher = more signal.
A short description of assay [2]: Plasmodium falciparum growth inhibition, primary screen, strain 3D7, DAPI fluorescence, 100 nL (AID 1184).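 Also: parasites grown inside human red blood cells in medium with human serum.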 To be noted: P. falciparum 3D7 growth, 3 d, higher = more signal.
Assay [3] concerns the target Homeobox protein Hox-A13 (Mus musculus) (UniProt Q62424). The assay can be described thus: inhibitors of HoxA13-DNA binding, primary screen, biochemical, fluorescence polarization, labeled oligonucleotide (AID 1185). As to conditions: 15 min, higher = more signal, called active from +8 up or from −8 down. Background: In fluorescence polarisation assays a small probe gives low polarisation when free and higher when bound to something large.

Assay [4] is described as follows: inhibitors of hydroxyurea-induced Chk1 phosphorylation, primary screen, imaging, HeLa, phospho-Chk1 antibody, percent positive cells (AID 1186). As to conditions: hydroxyurea-induced phospho-Chk1 immunofluorescence imaging, higher = more signal.
Assay [5] can be described thus: inhibitors of hydroxyurea-induced Chk1 phosphorylation, primary screen, imaging, HeLa, phospho-Chk1 nuclear intensity (AID 1187). As to conditions: hydroxyurea-induced phospho-Chk1 immunofluorescence imaging, higher = more signal.

Experimental findings from PubChem BioAssay are described below.

Active and inactive are the calls of the source. Unless noted, no rule for the calls is given here.

Sequence of Homeobox protein Hox-A13 (Mus musculus) (Q62424 whole entry, looked up): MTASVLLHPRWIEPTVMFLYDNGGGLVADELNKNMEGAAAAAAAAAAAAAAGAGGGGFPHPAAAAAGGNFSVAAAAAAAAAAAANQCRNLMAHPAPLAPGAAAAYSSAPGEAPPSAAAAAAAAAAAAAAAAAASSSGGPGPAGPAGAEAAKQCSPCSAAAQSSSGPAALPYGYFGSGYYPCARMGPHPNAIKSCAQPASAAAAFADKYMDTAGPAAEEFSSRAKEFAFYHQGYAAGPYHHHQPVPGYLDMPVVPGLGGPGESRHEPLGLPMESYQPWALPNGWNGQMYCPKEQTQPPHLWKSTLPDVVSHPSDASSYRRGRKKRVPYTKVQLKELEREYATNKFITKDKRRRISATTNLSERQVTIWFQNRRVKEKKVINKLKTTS

`O=C1C2C=CC(C(O)C=Cc3ccc([N+](=O)[O-])cc3)N(Nc3ccccc3F)C2C(=O)N1c1ccccc1` (stereo not given): the results for the composite z-score (in assay [1]; in the assay on XIP peptide (Xip251-270)) were 0.308 (inactive) and 0.774, respectively. Moreover, the z-score in assay [2] is -0.448; in assay [3] it was -4.79 (inactive); in assay [4], -0.668 (inactive); in assay [5] it was -1.16 (inactive).
Turning to `O=C1OCCC/C=C\[C@H]2OC34C=CCN(c5ccc6ccccc6c5)C(=O)[C@H]3N(CCCCCO)C(=O)[C@@H]4C12` (stereo not given in full), the values for the composite z-score (in assay [1]; in the assay on XIP peptide (Xip251-270)) were 0.0867 (inactive) and 0.0861, respectively. Further, the z-score is 1.73 in assay [2], -4.94 (inactive) in assay [3], 0.715 (inactive) in assay [4] and -0.0708 (inactive) in assay [5].
Consider `CCCCN1CC=CC23O[C@@H]4/C=C\CCCOC(=O)C4[C@H]2C(=O)N(CCCO)[C@@H]3C1=O` (stereo not given in full), for which the composite z-score in assay [1] is 1.48 (inactive); in the assay on XIP peptide (Xip251-270), 0.737. For the same compound, the z-score in assay [2] was 0.651; in assay [3] it was -5.29 (inactive); in assay [4] it was 0.267 (inactive); in assay [5], 0.576 (inactive).
Regarding `COc1ccc([Si](C)(C)[C@@H]2[C@@H](CCn3cc([C@H](O)c4ccccc4)nn3)O[C@]3(C(=O)N(Cc4cccc(N5CCC5=O)c4)c4ccccc43)[C@H]2C)cc1`, the composite z-score is 0.863 (inactive) in assay [1] and 0.46 in the assay on XIP peptide (Xip251-270). In addition, the z-score in assay [2] is -2.48; in assay [3] it was -2.8 (inactive); in assay [4] it was -0.529 (inactive); in assay [5], -0.414 (inactive).
For `CC(C)NC(=O)[C@@]1(Cc2ccccc2I)c2ccccc2C(=O)N(Cc2ccccc2Cl)[C@H]1c1ccc(CO)cc1`, the composite z-score is 0.705 (inactive) in assay [1] and 0.615 with XIP peptide (Xip251-270). The z-score was 0.0173 in assay [2], -3.93 (inactive) in assay [3], -0.0537 (inactive) in assay [4] and 0.1 (inactive) in assay [5].
On to `CS(=O)(=O)CCOC(=O)C1=CC(CCCO)=CC(c2ccc(CN3CCCC3)cc2)N(Cc2cccc(OC(F)(F)F)c2)C=C1C(=O)OCCS(C)(=O)=O` (stereo not given), for which the results for the composite z-score (in assay [1]; with XIP peptide (Xip251-270)) were 0.211 (inactive) and 0.584, respectively. Also, the z-score in assay [2] was -2.79; in assay [3], -1.82 (inactive); in assay [4], 0.157 (inactive); in assay [5] it was 1.28 (inactive).
Turning to `CC(C)(C)OC(=O)CC[C@@]1(C(=O)N2CCCCC2)N=C(c2ccc(OCCCO)cc2)O[C@@H]1c1ccccc1`, the composite z-score in assay [1] is 0.671 (inactive); in the assay on XIP peptide (Xip251-270), 0.267. Further, the z-score in assay [2] was -2.03; in assay [3], -5.06 (inactive); in assay [4] it was -0.102 (inactive); in assay [5], -0.0985 (inactive).
Turning to `CO[C@H]1O[C@H](CO)[C@@H](OC(=O)Nc2ccc(Br)cc2)[C@@H]2OC(=O)[C@H](Cc3cccc(Br)c3)C/C=C/C[C@@H](Cc3cccc(Br)c3)C(=O)O[C@@H]12`, the composite z-score in assay [1] was 0.406 (inactive); with XIP peptide (Xip251-270), 0.467. Also, the z-score in assay [2] is -1.55; in assay [3], 1.51 (inactive); in assay [4] it was -0.423 (inactive); in assay [5] it was -0.471 (inactive).
`COc1cc(CO)cc(I)c1O[C@H]1C=C(C(=O)NCCO)C[C@@H](NC[C@@H]2CCCO2)[C@@H]1O`: the composite z-score in assay [1] was 0.546 (inactive); in the assay on XIP peptide (Xip251-270), 0.711. Also, the z-score in assay [2] is -1.22; in assay [3] it was -6.95 (inactive); in assay [4], -0.399 (inactive); in assay [5], -1.01 (inactive).
Consider `CC(C)(C)OC(=O)CC[C@]1(C(N)=O)N=C(c2ccc(OCCCO)cc2)O[C@H]1c1ccccc1`, for which the composite z-score in assay [1] was 1.25 (inactive); in the assay on XIP peptide (Xip251-270), -0.612. Also, the z-score was 0.404 in assay [2], -2.87 (inactive) in assay [3], 0.444 (inactive) in assay [4] and -0.0163 (inactive) in assay [5].
Consider `O=C1O[C@H](c2ccccc2)[C@H](c2ccccc2)N2[C@H]1[C@@H](C(=O)NC[C@H](O)c1ccccc1)[C@]1(C(=O)Nc3ccccc31)[C@H]2c1ccc(O)cc1`, for which the composite z-score was 1.5 (inactive) in assay [1] and 0.665 in the assay with XIP peptide (Xip251-270). Moreover, the z-score in assay [2] is -0.834; in assay [3], -4.25 (inactive); in assay [4], -0.0383 (inactive); in assay [5], 0.188 (inactive).
Take `C=C(CCCC)/C(=C/C[C@H](OC(=O)c1ccncc1)c1ccc(OCCO)cc1)c1cc(C(=O)OC)ccc1OC`: the composite z-score in assay [1] was -0.235 (inactive); in the assay on XIP peptide (Xip251-270) it was -0.132. The z-score is -3.09 in assay [2], -2.79 (inactive) in assay [3], -1.01 (inactive) in assay [4] and -0.504 (inactive) in assay [5].
Turning to `C=C(CCCC)C(=O)CC[C@@H](OC(C)=O)c1ccc(CO)o1`, the values for the composite z-score (in assay [1]; in the assay on XIP peptide (Xip251-270)) were 0.247 (inactive) and 0.337, respectively. Further, the z-score was -0.201 in assay [2], -3.66 (inactive) in assay [3], 0.593 (inactive) in assay [4] and 0.245 (inactive) in assay [5].
In the case of `O=C1N(CCS(=O)(=O)c2ccccc2)c2ccccc2[C@@H]2OC(c3ccc(OCCCO)cc3)=N[C@]12Cc1ccccc1`, the composite z-score in assay [1] is 0.395 (inactive); in the assay on XIP peptide (Xip251-270), 0.639. For the same compound, the z-score in assay [2] was -2.17; in assay [3], -1.41 (inactive); in assay [4], -0.522 (inactive); in assay [5] it was -0.825 (inactive).
Turning to `COc1ccc([C@H]2C[C@H]3C(I)=C[C@@H]2C(=O)[C@]32CO2)cc1`, the composite z-score in assay [1] was -0.344 (inactive); with XIP peptide (Xip251-270), 0.68. Also, the z-score in assay [2] is 0.456; in assay [3] it was -1.41 (inactive); in assay [4], 0.125 (inactive); in assay [5], -0.217 (inactive).
For the compound `CN(C)CCCCNC(=O)[C@@H]1C[C@@H]2C(=O)N[C@@H](CCCCN)C(=O)N2[C@@H]1c1ccc(O)cc1`, the composite z-score in assay [1] was 1.09 (inactive); with XIP peptide (Xip251-270) it was 0.881. Moreover, the z-score in assay [2] is -1.8; in assay [3], 1.46 (inactive); in assay [4], 0.128 (inactive); in assay [5] it was -0.115 (inactive).
Consider `[N-]=[N+]=Nc1ccccc1C[C@]1(C(=O)NCc2ccccc2)N=C(c2ccc(OCCCO)cc2)O[C@H]1c1ccccc1N=[N+]=[N-]`, for which the composite z-score in assay [1] was -0.12 (inactive); in the assay on XIP peptide (Xip251-270), 0.681. The z-score in assay [2] was -2.32; in assay [3], 0.69 (inactive); in assay [4] it was -0.231 (inactive); in assay [5], -0.741 (inactive).
Take `C#CCOc1ccc(C[C@@H](C(=O)OC)N(CC#C)[C@@H](/C=C/C2CC2)[C@H](O)Cc2ccccc2)cc1`: the composite z-score in assay [1] is -0.365 (inactive); with XIP peptide (Xip251-270), -0.119. The z-score was -1.21 in assay [2], -3.88 (inactive) in assay [3], -0.146 (inactive) in assay [4] and -0.432 (inactive) in assay [5].
Regarding `COCCCNC(=O)[C@@]1(Sc2ccc(C)cc2)CC(=O)N(Cc2ccccc2Cl)[C@@H]1c1ccc(CO)cc1`, the composite z-score in assay [1] was 0.906 (inactive); in the assay on XIP peptide (Xip251-270), 0.887. The z-score in assay [2] was -1.63; in assay [3], -2.28 (inactive); in assay [4], -0.63 (inactive); in assay [5], -1.1 (inactive).
As to `CN1C(=O)C2C=CC(C(O)C=Cc3ccc([N+](=O)[O-])cc3)N(Nc3ccccc3)C2C1=O` (stereo not given), the composite z-score in assay [1] is 0.113 (inactive); in the assay with XIP peptide (Xip251-270) it was 0.612. Besides, the z-score in assay [2] is 0.431; in assay [3], -5.37 (inactive); in assay [4], 0.0831 (inactive); in assay [5] it was -0.733 (inactive).
As to `C=CC[C@]1(C(N)=O)COC(c2ccc(OCCCO)cc2)=N1`, the composite z-score in assay [1] is -0.539 (inactive); in the assay with XIP peptide (Xip251-270), -0.0487. The z-score in assay [2] was 0.668; in assay [3], -0.063 (inactive); in assay [4] it was -0.551 (inactive); in assay [5] it was -0.351 (inactive).
For the compound `COC(=O)[C@@]1(Cc2ccccc2)[C@H]2c3cc(C(=O)N(C)C)n(CCc4c[nH]c5ccc(O)cc45)c3C[C@H]2CN1C(=O)c1ccccc1`, the composite z-score in assay [1] was 1.44 (inactive); with XIP peptide (Xip251-270) it was 0.818. Besides, the z-score is -1.59 in assay [2], -5.16 (inactive) in assay [3], -0.996 (inactive) in assay [4] and -0.844 (inactive) in assay [5].
On to `COCCCNC(=O)[C@]1(Cc2ccccc2)N=C(c2ccc(OCCCO)cc2)O[C@@H]1c1ccccc1CN=[N+]=[N-]`, for which the results for the composite z-score (in assay [1]; with XIP peptide (Xip251-270)) were 1.88 (inactive) and 0.711, respectively. Also, the z-score was -2.33 in assay [2], -3.2 (inactive) in assay [3], -0.6 (inactive) in assay [4] and -0.537 (inactive) in assay [5].
With `O=C1C2C=CC(C(O)C=Cc3ccc([N+](=O)[O-])cc3)N(n3cnnc3)C2C(=O)N1Cc1ccccc1` (stereo not given), the composite z-score in assay [1] was 1.01 (inactive); in the assay with XIP peptide (Xip251-270) it was 0.856. The z-score in assay [2] was -0.0257; in assay [3], -3.97 (inactive); in assay [4], -0.253 (inactive); in assay [5], -0.32 (inactive).
For the compound `Cc1ccc(C2C3C(=O)CC4C(=O)N(c5ccccc5)C(=O)C4C3CN2S(=O)(=O)c2ccc(C)cc2)cc1` (stereo not given), the composite z-score was 0.053 (inactive) in assay [1] and 0.785 in the assay with XIP peptide (Xip251-270). Moreover, the z-score is 0.395 in assay [2], -3.61 (inactive) in assay [3], 0.951 (inactive) in assay [4] and 1 (inactive) in assay [5].
